Data reported in PubChem BioAssay (NCI).
About 83,000 compounds went through this panel and 20% of them were active in at least one assay; those are over-represented in the sample as a whole.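 96-well plates, one dose, 48 hours. Percent growth reported; active if below 10.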 Unmarked numbers belong to inactive results. The source made the active and inactive calls.

Tests used:
Assay in all cases: NCI-60 one-dose screen, 48 h (100 = growth as untreated, 0 = no growth, -100 = all killed)
Details in all cases: 10 µM unless noted
[1] = tested on: NCI-H23 lung
[2] = tested on: NCI-H226 lung
[3] = tested on: NCI-H322M lung
[4] = tested on: HOP-62 NSCLC
[5] = tested on: NCI-H460 lung
[6] = tested on: NCI-H522 lung
[7] = tested on: A549/ATCC NSCLC
[8] = tested on: 786-0 renal
[9] = tested on: COLO 205 colon
[10] = tested on: DU-145 prostate
[11] = tested on: K-562 leukemia
[12] = tested on: MALME-3M melanoma
[13] = tested on: MDA-MB-231 breast
[14] = tested on: RXF 393 renal
[15] = tested on: SF-268 CNS
[16] = tested on: SF-295 CNS
[17] = tested on: SF-539 CNS
[18] = tested on: UACC-257 melanoma
[19] = tested on: M14 melanoma

Question: For `C=C(C)[C@@H]1CC[C@]2(C(=O)OCCOCCOCC[P+](c3ccccc3)(c3ccccc3)c3ccccc3)CC[C@]3(C)[C@H](CC[C@@H]4[C@@]5(C)CC[C@H](C)C(C)(C)[C@@H]5CC[C@]43C)[C@@H]12`, which growth [1] is on record?
Answer: -80% (active)

Question: And the growth [2]?
Answer: -70.9% (active)

Question: And the growth [3]?
Answer: -98.1% (active)

Question: What about the growth [4] of the same compound?
Answer: -79.5% (active)

Question: And the growth [5]?
Answer: -78% (active)

Question: What about the growth [6] of the same compound?
Answer: -80.6% (active)

Question: And the growth [7]?
Answer: -83.7% (active)

Question: What about the growth [8] of the same compound?
Answer: -83.3% (active)

Question: And the growth [9]?
Answer: -82.2% (active)

Question: What about the growth [10] of the same compound?
Answer: -92.1% (active)

Question: And the growth [11]?
Answer: -65.7% (active)

Question: And the growth [12]?
Answer: -79.4% (active)

Question: What about the growth [13] of the same compound?
Answer: -74% (active)

Question: And the growth [14]?
Answer: -85.3% (active)

Question: What about the growth [15] of the same compound?
Answer: -74.5% (active)

Question: And the growth [16]?
Answer: -87.5% (active)

Question: What about the growth [17] of the same compound?
Answer: -90.3% (active)

Question: What about the growth [18] of the same compound?
Answer: -88.1% (active)

Question: What about the growth [19] of the same compound?
Answer: -77.4% (active)

Question: With `O=C(Nc1cc(=O)[nH]c(=O)[nH]1)C(Cl)Cl` as the compound, how does the growth [1] read?
Answer: 107%

Question: And the growth [2]?
Answer: 102%

Question: What about the growth [3] of the same compound?
Answer: 95.5%

Question: What about the growth [4] of the same compound?
Answer: 106%

Question: And the growth [5]?
Answer: 109%

Question: What about the growth [6] of the same compound?
Answer: 90.3%

Question: What about the growth [7] of the same compound?
Answer: 97.4%

Question: And the growth [8]?
Answer: 107%

Question: What about the growth [9] of the same compound?
Answer: 122%

Question: And the growth [10]?
Answer: 113%

Question: And the growth [11]?
Answer: 99.2%

Question: What about the growth [12] of the same compound?
Answer: 96.7%

Question: And the growth [13]?
Answer: 102%

Question: What about the growth [14] of the same compound?
Answer: 106%

Question: What about the growth [15] of the same compound?
Answer: 99.9%

Question: What about the growth [16] of the same compound?
Answer: 105%

Question: And the growth [17]?
Answer: 106%

Question: What about the growth [18] of the same compound?
Answer: 96.5%

Question: What about the growth [19] of the same compound?
Answer: 106%

Question: How did the growth [1] turn out when `O=[N+]([O-])c1ccc(Oc2ccc(-c3ccccc3)cc2)cc1` was run?
Answer: 85.3%

Question: What about the growth [2] of the same compound?
Answer: 76.7%

Question: What about the growth [3] of the same compound?
Answer: 100%

Question: And the growth [4]?
Answer: 92.1%

Question: What about the growth [5] of the same compound?
Answer: 92.9%

Question: And the growth [6]?
Answer: 67.5%

Question: And the growth [7]?
Answer: 91.5%

Question: What about the growth [8] of the same compound?
Answer: 84.6%

Question: And the growth [9]?
Answer: 109%

Question: And the growth [10]?
Answer: 97.5%

Question: And the growth [11]?
Answer: 70.8%

Question: And the growth [12]?
Answer: 109%

Question: What about the growth [13] of the same compound?
Answer: 88.5%

Question: What about the growth [14] of the same compound?
Answer: 102%

Question: What about the growth [15] of the same compound?
Answer: 94.5%

Question: What about the growth [16] of the same compound?
Answer: 89.4%

Question: And the growth [17]?
Answer: 94.7%

Question: What about the growth [18] of the same compound?
Answer: 98.1%

Question: What about the growth [19] of the same compound?
Answer: 98.3%

Question: With `COc1ccc2nc(-c3ccc(Cl)cc3)cc(-c3nnc(SC/C(=N/O)c4ccccc4)o3)c2c1` as the compound, how does the growth [1] read?
Answer: 26.1%

Question: What about the growth [2] of the same compound?
Answer: 42.7%

Question: What about the growth [3] of the same compound?
Answer: 67.9%

Question: And the growth [4]?
Answer: 59.4%

Question: What about the growth [5] of the same compound?
Answer: 29.6%

Question: What about the growth [6] of the same compound?
Answer: 45.7%

Question: And the growth [7]?
Answer: 37.3%

Question: What about the growth [8] of the same compound?
Answer: 24.9%

Question: And the growth [9]?
Answer: 31.5%

Question: And the growth [10]?
Answer: 29.7%

Question: What about the growth [11] of the same compound?
Answer: 20.1%

Question: And the growth [12]?
Answer: 25.5%

Question: What about the growth [13] of the same compound?
Answer: 49.6%

Question: And the growth [14]?
Answer: 5.44% (active)

Question: And the growth [15]?
Answer: 55.3%

Question: And the growth [16]?
Answer: 36.3%

Question: And the growth [17]?
Answer: 43.5%

Question: What about the growth [18] of the same compound?
Answer: 60.1%

Question: And the growth [19]?
Answer: 25.2%
